# Changes are numbered by the printed parent chain.
# Experiments:
# Experiment in all cases: PBM; 200 nM protein, PBS
# Conditions in all cases: dsDNA, one strand shown
# NKX2-5 [1] = target: NKX2-5 (Homo sapiens, UniProt P52952 125-210, R139K)
# HOXC9 [2] = target: HOXC9 (Homo sapiens, UniProt P31274 178-260, K195R)
# HOXC9 [3] = target: HOXC9 (Homo sapiens, UniProt P31274 178-260)
# ALX3 [4] = target: ALX3 (Homo sapiens, UniProt O95076 139-225, N203Q)
# HOXC9 [5] = target: HOXC9 (Homo sapiens, UniProt P31274 178-260, R193K)
# Chain of HOXC9 (Homo sapiens, UniProt P31274 178-260, R193K) (P31274 178-260 R193K): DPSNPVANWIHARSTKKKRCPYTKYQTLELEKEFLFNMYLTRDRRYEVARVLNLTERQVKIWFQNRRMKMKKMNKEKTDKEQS
# ALX3 [6] = target: ALX3 (Homo sapiens, UniProt O95076 139-225)
# Chain of ALX3 (Homo sapiens, UniProt O95076 139-225) (O95076 139-225): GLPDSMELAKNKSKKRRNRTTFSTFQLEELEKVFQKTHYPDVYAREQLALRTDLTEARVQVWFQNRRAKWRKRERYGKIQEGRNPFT
# PROP1 [7] = target: PROP1 (Homo sapiens, UniProt O75360 56-141)
# Chain of PROP1 (Homo sapiens, UniProt O75360 56-141) (O75360 56-141): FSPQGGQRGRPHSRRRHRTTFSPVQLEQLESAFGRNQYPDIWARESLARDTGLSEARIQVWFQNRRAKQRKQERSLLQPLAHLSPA
# PROP1 [8] = target: PROP1 (Homo sapiens, UniProt O75360 56-141, R99H)
# Chain of PROP1 (Homo sapiens, UniProt O75360 56-141, R99H) (O75360 56-141 R99H): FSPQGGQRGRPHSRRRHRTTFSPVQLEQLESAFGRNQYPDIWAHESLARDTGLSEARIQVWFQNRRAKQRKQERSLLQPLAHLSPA
# ALX3 [9] = target: ALX3 (Homo sapiens, UniProt O95076 139-225, L168Q)
# Chain of ALX3 (Homo sapiens, UniProt O95076 139-225, L168Q) (O95076 139-225 L168Q): as the sequence (O95076 139-225) above, with L30Q counted along it
# HOXC9 [10] = target: HOXC9 (Homo sapiens, UniProt P31274 178-260, R222W)
# Chain of HOXC9 (Homo sapiens, UniProt P31274 178-260, R222W) (P31274 178-260 R222W): as the sequence (P31274 178-260 R193K) above, with K16R, R45W counted along it
# ALX3 [11] = target: ALX3 (Homo sapiens, UniProt O95076 139-225, L168V)
# Chain of ALX3 (Homo sapiens, UniProt O95076 139-225, L168V) (O95076 139-225 L168V): as the sequence (O95076 139-225) above, with L30V counted along it
# PROP1 [12] = target: PROP1 (Homo sapiens, UniProt O75360 56-141, F88S)
# Chain of PROP1 (Homo sapiens, UniProt O75360 56-141, F88S) (O75360 56-141 F88S): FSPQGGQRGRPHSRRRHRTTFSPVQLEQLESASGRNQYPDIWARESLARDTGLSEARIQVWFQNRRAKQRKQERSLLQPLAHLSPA
# ALX3 [13] = target: ALX3 (Homo sapiens, UniProt O95076 139-225, N203S)
# Chain of ALX3 (Homo sapiens, UniProt O95076 139-225, N203S) (O95076 139-225 N203S): as the sequence (O95076 139-225) above, with N65S counted along it
# NKX2-5 [14] = target: NKX2-5 (Homo sapiens, UniProt P52952 125-210)
# Chain of NKX2-5 (Homo sapiens, UniProt P52952 125-210) (P52952 125-210): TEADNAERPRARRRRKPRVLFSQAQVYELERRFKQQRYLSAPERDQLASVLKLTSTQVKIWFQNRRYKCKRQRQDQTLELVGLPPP
# HOXA7 [15] = target: HOXA7 (Homo sapiens, UniProt P31268 116-202)
# Chain of HOXA7 (Homo sapiens, UniProt P31268 116-202) (P31268 116-202): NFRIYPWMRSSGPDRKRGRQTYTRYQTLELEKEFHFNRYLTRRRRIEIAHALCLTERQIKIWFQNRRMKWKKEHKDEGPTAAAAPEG
# HOXA7 [16] = target: HOXA7 (Homo sapiens, UniProt P31268 116-202, W177C)
# Chain of HOXA7 (Homo sapiens, UniProt P31268 116-202, W177C) (P31268 116-202 W177C): as the sequence (P31268 116-202) above, with W62C counted along it
# PRRX1 [17] = target: PRRX1 (Homo sapiens, UniProt P54821 80-166, F113S)
# Chain of PRRX1 (Homo sapiens, UniProt P54821 80-166, F113S) (P54821 80-166 F113S): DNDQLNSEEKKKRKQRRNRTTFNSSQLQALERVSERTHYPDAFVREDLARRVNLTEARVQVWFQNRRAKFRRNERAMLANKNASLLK
# PRRX1 [18] = target: PRRX1 (Homo sapiens, UniProt P54821 80-166)
# Chain of PRRX1 (Homo sapiens, UniProt P54821 80-166) (P54821 80-166): as the sequence (P54821 80-166 F113S) above, with S34F counted along it
# HOXA4 [19] = target: HOXA4 (Homo sapiens, UniProt Q00056 201-287, W262R)
# Chain of HOXA4 (Homo sapiens, UniProt Q00056 201-287, W262R) (Q00056 201-287 W262R): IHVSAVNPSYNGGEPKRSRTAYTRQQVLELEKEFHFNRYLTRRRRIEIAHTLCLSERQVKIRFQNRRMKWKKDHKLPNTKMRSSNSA
# HOXA4 [20] = target: HOXA4 (Homo sapiens, UniProt Q00056 201-287, R217L)
# Chain of HOXA4 (Homo sapiens, UniProt Q00056 201-287, R217L) (Q00056 201-287 R217L): as the sequence (Q00056 201-287 W262R) above, with R17L, R62W counted along it
# NKX2-6 [21] = target: T1, NKX2-6 (Homo sapiens, UniProt A6NCS4 118-204)
# T1 sequence: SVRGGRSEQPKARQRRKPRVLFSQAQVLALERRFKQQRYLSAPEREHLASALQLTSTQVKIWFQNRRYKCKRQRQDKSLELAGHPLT
# HOXA4 [22] = target: HOXA4 (Homo sapiens, UniProt Q00056 201-287)
# Chain of HOXA4 (Homo sapiens, UniProt Q00056 201-287) (Q00056 201-287): as the sequence (Q00056 201-287 W262R) above, with R62W counted along it
# NKX2-6 [23] = target: T2, NKX2-6 (Homo sapiens, UniProt A6NCS4 118-204, F151L)
# T2 sequence: T1 sequence with F34L
# HOXA4 [24] = target: HOXA4 (Homo sapiens, UniProt Q00056 201-287, W262F)
# Chain of HOXA4 (Homo sapiens, UniProt Q00056 201-287, W262F) (Q00056 201-287 W262F): as the sequence (Q00056 201-287 W262R) above, with R62F counted along it
# PAX4 [25] = target: T3, PAX4 (Homo sapiens, UniProt O43316 9-242, R200K)
# T3 sequence: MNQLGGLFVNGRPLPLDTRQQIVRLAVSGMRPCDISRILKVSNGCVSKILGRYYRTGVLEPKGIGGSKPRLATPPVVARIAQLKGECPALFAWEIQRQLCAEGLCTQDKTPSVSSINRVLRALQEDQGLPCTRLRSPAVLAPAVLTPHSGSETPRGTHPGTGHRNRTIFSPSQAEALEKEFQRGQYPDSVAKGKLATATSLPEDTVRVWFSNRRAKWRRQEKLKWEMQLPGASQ
# PAX4 [26] = target: T4, PAX4 (Homo sapiens, UniProt O43316 9-242)
# T4 sequence: T3 sequence with K192R
# HOXA2 [27] = target: HOXA2 (Homo sapiens, UniProt O43364 129-215, R185T)
# Chain of HOXA2 (Homo sapiens, UniProt O43364 129-215, R185T) (O43364 129-215 R185T): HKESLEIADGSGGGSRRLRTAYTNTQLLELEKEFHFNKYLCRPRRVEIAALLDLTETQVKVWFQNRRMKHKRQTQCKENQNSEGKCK
# MSX2 [28] = target: MSX2 (Homo sapiens, UniProt P35548 130-214, R199I)
# Chain of MSX2 (Homo sapiens, UniProt P35548 130-214, R199I) (P35548 130-214 R199I): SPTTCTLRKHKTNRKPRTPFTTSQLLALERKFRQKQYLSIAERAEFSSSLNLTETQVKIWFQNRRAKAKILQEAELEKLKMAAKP
# PAX4 [29] = target: T5, PAX4 (Homo sapiens, UniProt O43316 9-242, R200Q)
# T5 sequence: T3 sequence with K192Q
# HOXA2 [30] = target: HOXA2 (Homo sapiens, UniProt O43364 129-215, R185K)
# Chain of HOXA2 (Homo sapiens, UniProt O43364 129-215, R185K) (O43364 129-215 R185K): as the sequence (O43364 129-215 R185T) above, with T57K counted along it
# PAX4 [31] = target: T6, PAX4 (Homo sapiens, UniProt O43316 9-242, F177V)
# T6 sequence: T3 sequence with F169V, K192R
# MSX2 [32] = target: MSX2 (Homo sapiens, UniProt P35548 130-214)
# Chain of MSX2 (Homo sapiens, UniProt P35548 130-214) (P35548 130-214): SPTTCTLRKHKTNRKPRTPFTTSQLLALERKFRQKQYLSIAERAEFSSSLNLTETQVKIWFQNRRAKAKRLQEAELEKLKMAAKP
# PAX4 [33] = target: T7, PAX4 (Homo sapiens, UniProt O43316 9-242, F177Y)
# T7 sequence: T3 sequence with F169Y, K192R
# VAX1 [34] = target: VAX1 (Homo sapiens, UniProt Q5SQQ9 86-172)
# Chain of VAX1 (Homo sapiens, UniProt Q5SQQ9 86-172) (Q5SQQ9 86-172): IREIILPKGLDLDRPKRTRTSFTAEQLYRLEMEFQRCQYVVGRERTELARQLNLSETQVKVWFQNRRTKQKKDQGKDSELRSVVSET
# MSX2 [35] = target: MSX2 (Homo sapiens, UniProt P35548 130-214, F161Y)
# Chain of MSX2 (Homo sapiens, UniProt P35548 130-214, F161Y) (P35548 130-214 F161Y): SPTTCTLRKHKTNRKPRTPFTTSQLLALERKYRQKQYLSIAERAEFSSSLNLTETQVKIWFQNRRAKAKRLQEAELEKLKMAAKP
# VAX1 [36] = target: VAX1 (Homo sapiens, UniProt Q5SQQ9 86-172, T142I)
# Chain of VAX1 (Homo sapiens, UniProt Q5SQQ9 86-172, T142I) (Q5SQQ9 86-172 T142I): as the sequence (Q5SQQ9 86-172) above, with T57I counted along it
# PAX4 [37] = target: T8, PAX4 (Homo sapiens, UniProt O43316 9-242, R227W)
# T8 sequence: T3 sequence with K192R, R219W
# HOXA2 [38] = target: HOXA2 (Homo sapiens, UniProt O43364 129-215, Y150S)
# Chain of HOXA2 (Homo sapiens, UniProt O43364 129-215, Y150S) (O43364 129-215 Y150S): as the sequence (O43364 129-215 R185T) above, with Y22S, T57R counted along it
# NKX3-2 [39] = target: NKX3-2 (Homo sapiens, UniProt P78367 192-278, P234S)
# Chain of NKX3-2 (Homo sapiens, UniProt P78367 192-278, P234S) (P78367 192-278 P234S): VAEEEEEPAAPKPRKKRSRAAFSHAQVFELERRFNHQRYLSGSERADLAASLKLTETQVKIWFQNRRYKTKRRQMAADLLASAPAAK
# HOXA2 [40] = target: HOXA2 (Homo sapiens, UniProt O43364 129-215)
# Chain of HOXA2 (Homo sapiens, UniProt O43364 129-215) (O43364 129-215): as the sequence (O43364 129-215 R185T) above, with T57R counted along it
# VAX1 [41] = target: VAX1 (Homo sapiens, UniProt Q5SQQ9 86-172, K157R)
# Chain of VAX1 (Homo sapiens, UniProt Q5SQQ9 86-172, K157R) (Q5SQQ9 86-172 K157R): as the sequence (Q5SQQ9 86-172) above, with K72R counted along it
# NKX3-2 [42] = target: NKX3-2 (Homo sapiens, UniProt P78367 192-278)
# Chain of NKX3-2 (Homo sapiens, UniProt P78367 192-278) (P78367 192-278): as the sequence (P78367 192-278 P234S) above, with S43P counted along it
# HOXB6 [43] = target: HOXB6 (Homo sapiens, UniProt P17509 132-218, K202E)
# Chain of HOXB6 (Homo sapiens, UniProt P17509 132-218, K202E) (P17509 132-218 K202E): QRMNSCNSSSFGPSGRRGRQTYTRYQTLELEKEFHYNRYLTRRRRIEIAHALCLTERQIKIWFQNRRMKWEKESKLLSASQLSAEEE
# HOXB6 [44] = target: HOXB6 (Homo sapiens, UniProt P17509 132-218)
# Chain of HOXB6 (Homo sapiens, UniProt P17509 132-218) (P17509 132-218): as the sequence (P17509 132-218 K202E) above, with E71K counted along it
# Chain of NKX2-5 (Homo sapiens, UniProt P52952 125-210, R139K) (P52952 125-210 R139K): as the sequence (P52952 125-210) above, with R15K counted along it
# Chain of HOXC9 (Homo sapiens, UniProt P31274 178-260, K195R) (P31274 178-260 K195R): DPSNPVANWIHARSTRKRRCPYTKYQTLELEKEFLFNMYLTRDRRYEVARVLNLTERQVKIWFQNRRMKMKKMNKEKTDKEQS
# Chain of HOXC9 (Homo sapiens, UniProt P31274 178-260) (P31274 178-260): as the sequence (P31274 178-260 R193K) above, with K16R counted along it
# Chain of ALX3 (Homo sapiens, UniProt O95076 139-225, N203Q) (O95076 139-225 N203Q): as the sequence (O95076 139-225) above, with N65Q counted along it
sequence,measurement,setting,value
ACGGGGGC,binding signal,NKX2-5 [1],"9.14 upbm affinity estimate (log intensity, higher = more binding, comparable within an allelic series)"
same,binding signal,HOXC9 [2],"9.65 upbm affinity estimate (log intensity, higher = more binding, comparable within an allelic series)"
same,binding signal,HOXC9 [3],"9.77 upbm affinity estimate (log intensity, higher = more binding, comparable within an allelic series)"
same,binding signal,ALX3 [4],"7.66 upbm affinity estimate (log intensity, higher = more binding, comparable within an allelic series)"
same,binding signal,HOXC9 [5],"9.64 upbm affinity estimate (log intensity, higher = more binding, comparable within an allelic series)"
same,binding signal,ALX3 [6],"7.79 upbm affinity estimate (log intensity, higher = more binding, comparable within an allelic series)"
same,binding signal,PROP1 [7],"6.75 upbm affinity estimate (log intensity, higher = more binding, comparable within an allelic series)"
same,binding signal,PROP1 [8],"6.67 upbm affinity estimate (log intensity, higher = more binding, comparable within an allelic series)"
same,binding signal,ALX3 [9],"7.65 upbm affinity estimate (log intensity, higher = more binding, comparable within an allelic series)"
same,binding signal,HOXC9 [10],"9.54 upbm affinity estimate (log intensity, higher = more binding, comparable within an allelic series)"
same,binding signal,ALX3 [11],"7.65 upbm affinity estimate (log intensity, higher = more binding, comparable within an allelic series)"
same,binding signal,PROP1 [12],"6.19 upbm affinity estimate (log intensity, higher = more binding, comparable within an allelic series)"
same,binding signal,ALX3 [13],"7.62 upbm affinity estimate (log intensity, higher = more binding, comparable within an allelic series)"
same,binding signal,NKX2-5 [14],"9.01 upbm affinity estimate (log intensity, higher = more binding, comparable within an allelic series)"
ACCGTGTC,binding signal,NKX2-5 [1],"8.73 upbm affinity estimate (log intensity, higher = more binding, comparable within an allelic series)"
same,binding signal,HOXA7 [15],"8.54 upbm affinity estimate (log intensity, higher = more binding, comparable within an allelic series)"
same,binding signal,HOXA7 [16],"8.46 upbm affinity estimate (log intensity, higher = more binding, comparable within an allelic series)"
same,binding signal,NKX2-5 [14],"8.93 upbm affinity estimate (log intensity, higher = more binding, comparable within an allelic series)"
CGCCTACC,binding signal,NKX2-5 [1],"8.86 upbm affinity estimate (log intensity, higher = more binding, comparable within an allelic series)"
same,binding signal,PRRX1 [17],"9.18 upbm affinity estimate (log intensity, higher = more binding, comparable within an allelic series)"
same,binding signal,PRRX1 [18],"8.83 upbm affinity estimate (log intensity, higher = more binding, comparable within an allelic series)"
same,binding signal,NKX2-5 [14],"8.84 upbm affinity estimate (log intensity, higher = more binding, comparable within an allelic series)"
GTCTAGAC,binding signal,NKX2-5 [1],"9.21 upbm affinity estimate (log intensity, higher = more binding, comparable within an allelic series)"
same,binding signal,HOXA4 [19],"9.98 upbm affinity estimate (log intensity, higher = more binding, comparable within an allelic series)"
same,binding signal,PRRX1 [17],"9.59 upbm affinity estimate (log intensity, higher = more binding, comparable within an allelic series)"
same,binding signal,HOXA4 [20],"10.1 upbm affinity estimate (log intensity, higher = more binding, comparable within an allelic series)"
same,binding signal,NKX2-6 [21],"10.1 upbm affinity estimate (log intensity, higher = more binding, comparable within an allelic series)"
same,binding signal,HOXA4 [22],"9.99 upbm affinity estimate (log intensity, higher = more binding, comparable within an allelic series)"
same,binding signal,NKX2-6 [23],"9.52 upbm affinity estimate (log intensity, higher = more binding, comparable within an allelic series)"
same,binding signal,HOXA4 [24],"10 upbm affinity estimate (log intensity, higher = more binding, comparable within an allelic series)"
same,binding signal,PRRX1 [18],"9.88 upbm affinity estimate (log intensity, higher = more binding, comparable within an allelic series)"
same,binding signal,NKX2-5 [14],"9.52 upbm affinity estimate (log intensity, higher = more binding, comparable within an allelic series)"
AGCCCGGG,binding signal,NKX2-5 [1],"8.84 upbm affinity estimate (log intensity, higher = more binding, comparable within an allelic series)"
same,binding signal,HOXC9 [2],"9.48 upbm affinity estimate (log intensity, higher = more binding, comparable within an allelic series)"
same,binding signal,PAX4 [25],"9.12 upbm affinity estimate (log intensity, higher = more binding, comparable within an allelic series)"
same,binding signal,PAX4 [26],"8.95 upbm affinity estimate (log intensity, higher = more binding, comparable within an allelic series)"
same,binding signal,HOXA2 [27],"7.03 upbm affinity estimate (log intensity, higher = more binding, comparable within an allelic series)"
same,binding signal,HOXC9 [3],"9.82 upbm affinity estimate (log intensity, higher = more binding, comparable within an allelic series)"
same,binding signal,MSX2 [28],"9.38 upbm affinity estimate (log intensity, higher = more binding, comparable within an allelic series)"
same,binding signal,PAX4 [29],"9.17 upbm affinity estimate (log intensity, higher = more binding, comparable within an allelic series)"
same,binding signal,HOXC9 [5],"9.63 upbm affinity estimate (log intensity, higher = more binding, comparable within an allelic series)"
same,binding signal,HOXA2 [30],"10.2 upbm affinity estimate (log intensity, higher = more binding, comparable within an allelic series)"
same,binding signal,PAX4 [31],"9.12 upbm affinity estimate (log intensity, higher = more binding, comparable within an allelic series)"
same,binding signal,MSX2 [32],"9.25 upbm affinity estimate (log intensity, higher = more binding, comparable within an allelic series)"
same,binding signal,PAX4 [33],"9.07 upbm affinity estimate (log intensity, higher = more binding, comparable within an allelic series)"
same,binding signal,VAX1 [34],"6.75 upbm affinity estimate (log intensity, higher = more binding, comparable within an allelic series)"
same,binding signal,HOXC9 [10],"9.71 upbm affinity estimate (log intensity, higher = more binding, comparable within an allelic series)"
same,binding signal,MSX2 [35],"9.37 upbm affinity estimate (log intensity, higher = more binding, comparable within an allelic series)"
same,binding signal,VAX1 [36],"6.9 upbm affinity estimate (log intensity, higher = more binding, comparable within an allelic series)"
same,binding signal,PAX4 [37],"9.13 upbm affinity estimate (log intensity, higher = more binding, comparable within an allelic series)"
same,binding signal,HOXA2 [38],"10.4 upbm affinity estimate (log intensity, higher = more binding, comparable within an allelic series)"
same,binding signal,NKX3-2 [39],"10.4 upbm affinity estimate (log intensity, higher = more binding, comparable within an allelic series)"
same,binding signal,HOXA2 [40],"7.06 upbm affinity estimate (log intensity, higher = more binding, comparable within an allelic series)"
same,binding signal,VAX1 [41],"6.72 upbm affinity estimate (log intensity, higher = more binding, comparable within an allelic series)"
same,binding signal,NKX2-5 [14],"8.8 upbm affinity estimate (log intensity, higher = more binding, comparable within an allelic series)"
same,binding signal,NKX3-2 [42],"10.3 upbm affinity estimate (log intensity, higher = more binding, comparable within an allelic series)"
ACGCCCGG,binding signal,NKX2-5 [1],"8.77 upbm affinity estimate (log intensity, higher = more binding, comparable within an allelic series)"
same,binding signal,HOXB6 [43],"8.95 upbm affinity estimate (log intensity, higher = more binding, comparable within an allelic series)"
same,binding signal,NKX2-5 [14],"8.74 upbm affinity estimate (log intensity, higher = more binding, comparable within an allelic series)"
same,binding signal,HOXB6 [44],"9.06 upbm affinity estimate (log intensity, higher = more binding, comparable within an allelic series)"
AGTCCCGG,binding signal,NKX2-5 [1],"8.88 upbm affinity estimate (log intensity, higher = more binding, comparable within an allelic series)"
same,binding signal,PAX4 [25],"9.42 upbm affinity estimate (log intensity, higher = more binding, comparable within an allelic series)"
same,binding signal,PAX4 [26],"9.48 upbm affinity estimate (log intensity, higher = more binding, comparable within an allelic series)"
same,binding signal,NKX2-6 [21],"9.31 upbm affinity estimate (log intensity, higher = more binding, comparable within an allelic series)"
same,binding signal,PAX4 [29],"9.44 upbm affinity estimate (log intensity, higher = more binding, comparable within an allelic series)"
same,binding signal,PAX4 [31],"9.3 upbm affinity estimate (log intensity, higher = more binding, comparable within an allelic series)"
same,binding signal,PAX4 [33],"9.36 upbm affinity estimate (log intensity, higher = more binding, comparable within an allelic series)"
same,binding signal,NKX2-6 [23],"9.26 upbm affinity estimate (log intensity, higher = more binding, comparable within an allelic series)"
same,binding signal,PAX4 [37],"9.43 upbm affinity estimate (log intensity, higher = more binding, comparable within an allelic series)"
same,binding signal,NKX2-5 [14],"8.88 upbm affinity estimate (log intensity, higher = more binding, comparable within an allelic series)"

# Source: article PMC11006913
